Test results reported in the supplement of paper PMC6411743.
± gives the standard deviation of the averaged measurements. About 5,400 targets were measured; listed, in parts, are those with the largest changes and a random draw of the rest.

Compound: Nc1nc2c(ncn2[C@@H]2O[C@H](COP(=O)(O)OP(=O)(O)OP(=O)(O)O)[C@@H](O)[C@H]2O)c(=O)[nH]1 [guanosine triphosphate]
Assay: NP40-soluble protein abundance relative to vehicle (solubility fold change) (ratio); higher = more soluble protein in presence of GTP
Procedure, shortened: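 Eight concentrations, 0.1 to 10 mM, were tested on Jurkat crude lysate for 10 min at room temperature and then 3 min at 37 °C, in three independent experiments. The lysate was solubilised with 0.8% NP40 and benzonase, ultracentrifuged, and the supernatant TMT-labelled for LC-MS/MS. Each value is the fold change against the detergent-processed vehicle in its own replicate, from vsn-normalised intensities.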

UniProt Q15172, sequence (Q15172 whole entry): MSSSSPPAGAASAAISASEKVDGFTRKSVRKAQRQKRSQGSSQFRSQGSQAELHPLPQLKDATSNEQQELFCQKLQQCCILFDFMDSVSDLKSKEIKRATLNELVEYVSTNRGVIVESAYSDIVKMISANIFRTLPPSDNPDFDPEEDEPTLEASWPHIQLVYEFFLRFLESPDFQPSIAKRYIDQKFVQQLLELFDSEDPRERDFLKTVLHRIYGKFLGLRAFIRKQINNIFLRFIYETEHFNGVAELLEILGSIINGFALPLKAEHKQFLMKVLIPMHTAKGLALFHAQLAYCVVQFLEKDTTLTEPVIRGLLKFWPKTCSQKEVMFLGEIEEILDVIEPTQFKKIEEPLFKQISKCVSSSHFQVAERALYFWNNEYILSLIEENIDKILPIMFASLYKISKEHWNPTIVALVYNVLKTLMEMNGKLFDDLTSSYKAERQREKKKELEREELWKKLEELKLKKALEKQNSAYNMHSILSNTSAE
UniProt Q8IY18, sequence (Q8IY18 whole entry): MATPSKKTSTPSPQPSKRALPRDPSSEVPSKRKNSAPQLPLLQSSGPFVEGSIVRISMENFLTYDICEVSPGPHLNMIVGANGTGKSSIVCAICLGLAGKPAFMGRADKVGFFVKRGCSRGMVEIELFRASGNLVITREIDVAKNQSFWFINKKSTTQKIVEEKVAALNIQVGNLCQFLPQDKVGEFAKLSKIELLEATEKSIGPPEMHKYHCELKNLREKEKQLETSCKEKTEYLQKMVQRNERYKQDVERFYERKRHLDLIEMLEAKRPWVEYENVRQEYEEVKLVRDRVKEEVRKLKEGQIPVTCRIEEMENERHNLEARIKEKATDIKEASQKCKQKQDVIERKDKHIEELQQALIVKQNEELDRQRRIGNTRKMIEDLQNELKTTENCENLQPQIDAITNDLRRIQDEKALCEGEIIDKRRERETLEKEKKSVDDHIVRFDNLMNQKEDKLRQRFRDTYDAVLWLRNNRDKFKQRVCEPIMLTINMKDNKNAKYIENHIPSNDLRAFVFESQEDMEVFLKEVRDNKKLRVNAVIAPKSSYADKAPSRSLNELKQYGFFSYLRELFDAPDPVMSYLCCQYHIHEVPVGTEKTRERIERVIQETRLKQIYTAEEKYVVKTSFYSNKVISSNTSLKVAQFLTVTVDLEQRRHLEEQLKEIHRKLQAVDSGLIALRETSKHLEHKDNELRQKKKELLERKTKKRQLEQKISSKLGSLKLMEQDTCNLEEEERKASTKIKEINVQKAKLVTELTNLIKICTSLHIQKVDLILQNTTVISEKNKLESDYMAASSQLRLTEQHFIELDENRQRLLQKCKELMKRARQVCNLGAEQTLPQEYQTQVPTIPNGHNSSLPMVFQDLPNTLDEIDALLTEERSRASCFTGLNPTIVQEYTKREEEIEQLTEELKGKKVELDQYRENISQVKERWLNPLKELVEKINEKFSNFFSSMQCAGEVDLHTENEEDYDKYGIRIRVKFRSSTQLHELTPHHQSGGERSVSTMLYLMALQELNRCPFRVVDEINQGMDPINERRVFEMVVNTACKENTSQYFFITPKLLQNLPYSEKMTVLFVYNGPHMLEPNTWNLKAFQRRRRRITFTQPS
UniProt P62136, sequence (P62136 whole entry): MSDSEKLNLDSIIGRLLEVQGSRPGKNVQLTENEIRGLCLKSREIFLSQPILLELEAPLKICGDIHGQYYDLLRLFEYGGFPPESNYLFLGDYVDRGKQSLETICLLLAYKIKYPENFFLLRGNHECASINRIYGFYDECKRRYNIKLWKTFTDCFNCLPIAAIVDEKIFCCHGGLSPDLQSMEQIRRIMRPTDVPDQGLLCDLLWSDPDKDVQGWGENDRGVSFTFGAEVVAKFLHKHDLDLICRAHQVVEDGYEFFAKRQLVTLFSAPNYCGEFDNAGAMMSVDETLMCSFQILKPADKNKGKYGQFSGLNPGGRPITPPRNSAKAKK
UniProt Q13496, sequence (Q13496 whole entry): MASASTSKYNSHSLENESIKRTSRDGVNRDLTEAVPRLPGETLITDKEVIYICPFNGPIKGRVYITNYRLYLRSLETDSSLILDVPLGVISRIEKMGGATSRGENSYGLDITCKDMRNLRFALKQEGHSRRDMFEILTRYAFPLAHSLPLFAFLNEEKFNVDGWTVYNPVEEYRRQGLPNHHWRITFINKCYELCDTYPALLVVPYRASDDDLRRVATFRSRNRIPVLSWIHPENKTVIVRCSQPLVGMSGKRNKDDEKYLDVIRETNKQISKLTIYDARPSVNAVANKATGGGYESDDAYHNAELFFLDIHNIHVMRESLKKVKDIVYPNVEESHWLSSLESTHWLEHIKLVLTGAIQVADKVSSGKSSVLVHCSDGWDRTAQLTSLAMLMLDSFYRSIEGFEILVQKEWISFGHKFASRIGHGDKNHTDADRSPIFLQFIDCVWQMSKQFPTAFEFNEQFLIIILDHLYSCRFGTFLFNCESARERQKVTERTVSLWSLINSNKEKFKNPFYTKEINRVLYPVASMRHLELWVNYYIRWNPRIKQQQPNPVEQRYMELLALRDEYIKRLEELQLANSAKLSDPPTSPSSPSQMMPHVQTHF
UniProt Q86U44, sequence (Q86U44 whole entry): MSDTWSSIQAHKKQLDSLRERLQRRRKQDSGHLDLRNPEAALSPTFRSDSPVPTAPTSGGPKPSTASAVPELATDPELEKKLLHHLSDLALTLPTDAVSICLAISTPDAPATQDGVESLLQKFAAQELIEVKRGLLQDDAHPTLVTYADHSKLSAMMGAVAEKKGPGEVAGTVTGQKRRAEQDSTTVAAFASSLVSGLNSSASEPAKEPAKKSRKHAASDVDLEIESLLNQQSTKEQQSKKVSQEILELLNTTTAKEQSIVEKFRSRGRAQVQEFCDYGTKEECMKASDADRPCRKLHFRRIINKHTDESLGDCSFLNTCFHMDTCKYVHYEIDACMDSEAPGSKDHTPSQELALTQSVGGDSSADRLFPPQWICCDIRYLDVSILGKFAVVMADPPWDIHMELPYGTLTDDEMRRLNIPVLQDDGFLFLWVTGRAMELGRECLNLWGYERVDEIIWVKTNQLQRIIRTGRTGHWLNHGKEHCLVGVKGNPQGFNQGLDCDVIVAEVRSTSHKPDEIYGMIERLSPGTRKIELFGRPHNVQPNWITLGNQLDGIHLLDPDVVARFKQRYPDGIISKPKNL
UniProt Q14156, sequence (Q14156 whole entry): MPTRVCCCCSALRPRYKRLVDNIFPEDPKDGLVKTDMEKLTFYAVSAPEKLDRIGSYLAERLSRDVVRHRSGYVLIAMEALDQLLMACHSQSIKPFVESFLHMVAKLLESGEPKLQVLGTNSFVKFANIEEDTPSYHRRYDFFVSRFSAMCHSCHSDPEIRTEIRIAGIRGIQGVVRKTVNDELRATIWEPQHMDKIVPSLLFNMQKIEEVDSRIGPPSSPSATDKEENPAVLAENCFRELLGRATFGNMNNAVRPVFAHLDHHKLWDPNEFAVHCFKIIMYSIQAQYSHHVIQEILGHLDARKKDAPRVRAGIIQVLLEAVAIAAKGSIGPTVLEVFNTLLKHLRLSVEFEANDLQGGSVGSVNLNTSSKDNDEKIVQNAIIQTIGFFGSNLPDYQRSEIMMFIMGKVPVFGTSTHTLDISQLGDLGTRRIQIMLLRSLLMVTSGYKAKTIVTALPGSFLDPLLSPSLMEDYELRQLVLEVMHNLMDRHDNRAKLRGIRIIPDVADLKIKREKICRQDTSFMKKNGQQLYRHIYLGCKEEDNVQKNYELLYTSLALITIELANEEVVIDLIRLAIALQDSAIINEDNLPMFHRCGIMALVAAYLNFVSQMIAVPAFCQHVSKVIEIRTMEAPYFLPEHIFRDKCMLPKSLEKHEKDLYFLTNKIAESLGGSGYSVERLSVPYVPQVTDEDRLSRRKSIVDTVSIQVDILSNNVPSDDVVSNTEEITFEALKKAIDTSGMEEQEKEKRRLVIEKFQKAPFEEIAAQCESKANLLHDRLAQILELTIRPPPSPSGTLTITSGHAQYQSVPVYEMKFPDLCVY
UniProt Q8WUQ7, sequence (Q8WUQ7 whole entry): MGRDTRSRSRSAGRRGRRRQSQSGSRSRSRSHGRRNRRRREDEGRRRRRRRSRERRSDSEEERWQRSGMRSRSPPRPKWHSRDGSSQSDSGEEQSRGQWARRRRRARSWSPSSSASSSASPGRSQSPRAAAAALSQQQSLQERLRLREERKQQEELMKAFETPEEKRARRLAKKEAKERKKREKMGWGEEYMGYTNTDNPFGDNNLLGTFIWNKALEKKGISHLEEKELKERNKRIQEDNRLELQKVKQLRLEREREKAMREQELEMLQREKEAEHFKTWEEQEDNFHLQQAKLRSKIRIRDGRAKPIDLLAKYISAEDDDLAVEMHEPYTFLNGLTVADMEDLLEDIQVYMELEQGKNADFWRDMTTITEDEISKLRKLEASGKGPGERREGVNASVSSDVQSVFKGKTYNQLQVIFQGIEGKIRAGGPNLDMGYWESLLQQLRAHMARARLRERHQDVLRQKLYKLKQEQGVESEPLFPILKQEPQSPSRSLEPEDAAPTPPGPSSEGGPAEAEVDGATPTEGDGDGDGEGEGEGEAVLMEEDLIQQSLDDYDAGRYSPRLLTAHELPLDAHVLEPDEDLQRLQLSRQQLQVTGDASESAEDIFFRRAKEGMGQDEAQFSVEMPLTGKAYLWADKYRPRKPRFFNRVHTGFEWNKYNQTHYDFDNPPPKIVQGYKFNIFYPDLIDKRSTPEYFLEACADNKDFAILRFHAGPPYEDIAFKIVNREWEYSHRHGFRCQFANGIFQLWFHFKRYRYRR
UniProt Q32P51, sequence (Q32P51 whole entry): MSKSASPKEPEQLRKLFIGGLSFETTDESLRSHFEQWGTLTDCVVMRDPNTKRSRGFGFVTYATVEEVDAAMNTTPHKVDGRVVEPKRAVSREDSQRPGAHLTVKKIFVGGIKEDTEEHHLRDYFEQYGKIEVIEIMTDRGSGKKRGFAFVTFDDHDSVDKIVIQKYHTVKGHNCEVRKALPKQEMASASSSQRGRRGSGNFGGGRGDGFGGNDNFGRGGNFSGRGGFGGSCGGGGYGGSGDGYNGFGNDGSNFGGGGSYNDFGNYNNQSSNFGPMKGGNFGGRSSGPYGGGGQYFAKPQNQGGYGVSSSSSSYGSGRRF

Target	NP40-soluble protein abundance (concentration: 0.1mM)	NP40-soluble protein abundance (concentration: 0.5mM)	NP40-soluble protein abundance (concentration: 1mM)	NP40-soluble protein abundance (concentration: 2mM)	NP40-soluble protein abundance (concentration: 4mM)	NP40-soluble protein abundance (concentration: 6mM)	NP40-soluble protein abundance (concentration: 8mM)	NP40-soluble protein abundance (concentration: 10mM)
MDC1 (UniProt Q14676)	1.1 ± 0.024	1.14 ± 0.042	1.23 ± 0.053	1.41 ± 0.11	1.66 ± 0.17	1.77 ± 0.21	1.86 ± 0.29	1.92 ± 0.36
UniProt P62879	0.978 ± 0.035	1.01 ± 0.064	0.917 ± 0.031	0.947 ± 0.074	0.924 ± 0.05	0.937 ± 0.054	0.913 ± 0.048	0.893 ± 0.09
AARS2 (UniProt Q5JTZ9)	1.13 ± 0.043	1.02 ± 0.046	0.989 ± 0.052	0.998 ± 0.059	0.98 ± 0.06	0.948 ± 0.04	0.925 ± 0.03	0.925 ± 0.045
UniProt Q14103-3|D6RF44|Q14103-4	0.913 ± 0.097	0.946 ± 0.094	0.943 ± 0.085	0.894 ± 0.1	0.903 ± 0.1	0.915 ± 0.084	0.947 ± 0.11	0.929 ± 0.11
UniProt Q8IX12|Q8IX12-2	0.993 ± 0.042	0.985 ± 0.027	1.004 ± 0.0041	0.996 ± 0.03	1.08 ± 0.056	1.12 ± 0.06	1.17 ± 0.077	1.14 ± 0.059
UniProt Q15843|S4R3E9	1.1 ± 0.29	0.839 ± 0.092	1.25 ± 0.31	0.955 ± 0.21	1.09 ± 0.29	0.994 ± 0.18	1.11 ± 0.4	1.07 ± 0.25
HNRNPA1L2 (UniProt Q32P51)	1.34 ± 0.52	1.32 ± 0.58	1.8 ± 0.79	1.49 ± 0.44	1.47 ± 0.51	1.67 ± 0.65	1.92 ± 0.8	1.58 ± 0.35
UniProt Q13325|Q13325-2	1.06 ± 0.044	1.05 ± 0.061	0.989 ± 0.057	0.978 ± 0.05	0.952 ± 0.086	0.927 ± 0.049	0.906 ± 0.077	0.888 ± 0.13
SLC25A24 (UniProt Q6NUK1)	0.934 ± 0.055	0.93 ± 0.033	0.857 ± 0.039	0.854 ± 0.014	0.837 ± 0.026	0.845 ± 0.024	0.809 ± 0.061	0.817 ± 0.057
UniProt Q04656|Q04656-2|Q04656-3|Q04656-5	1.01 ± 0.13	1.01 ± 0.059	0.971 ± 0.096	1.01 ± 0.079	0.951 ± 0.052	1.02 ± 0.015	0.972 ± 0.11	0.924 ± 0.087
UniProt Q7Z3B4|Q7Z3B4-3	1.02 ± 0.051	1 ± 0.021	1 ± 0.038	1.01 ± 0.032	1.06 ± 0.062	1.07 ± 0.065	1.12 ± 0.055	1.18 ± 0.092
UniProt Q14444|Q14444-2	0.95 ± 0.057	0.994 ± 0.098	1.06 ± 0.07	1.01 ± 0.14	1.02 ± 0.088	1.11 ± 0.1	1.16 ± 0.057	1.13 ± 0.11
UniProt Q8WUF8|Q8WUF8-3	1.03 ± 0.14	1.03 ± 0.051	0.978 ± 0.14	1 ± 0.044	0.966 ± 0.028	1.01 ± 0.014	0.959 ± 0.021	0.99 ± 0.023
UniProt Q2TB10|A0A087WXB4	1.04 ± 0.1	1.15 ± 0.14	1.15 ± 0.12	1.36 ± 0.28	1.68 ± 0.48	1.9 ± 0.44	2.04 ± 0.64	2.54 ± 1.1
UniProt Q14156|Q14156-3	1.13 ± 0.049	1.105 ± 0.011	1.09 ± 0.11	1.1 ± 0.021	1.21 ± 0.11	1.1 ± 0.16	1.0338 ± 0.00078	1.01 ± 0.013
HNRNPA0 (UniProt Q13151)	0.975 ± 0.038	1 ± 0.024	1 ± 0.038	0.989 ± 0.05	0.967 ± 0.035	1 ± 0.046	1.01 ± 0.052	0.986 ± 0.058
PPP1CA (UniProt P62136)	0.894 ± 0.12	0.92 ± 0.12	0.861 ± 0.081	0.834 ± 0.072	0.855 ± 0.083	0.853 ± 0.056	0.837 ± 0.098	0.828 ± 0.092
P86790|P86791 (UniProt P86791+P86790)	1.06 ± 0.015	1.06 ± 0.072	1.03 ± 0.063	0.99 ± 0.038	1.01 ± 0.068	0.948 ± 0.038	0.943 ± 0.029	0.924 ± 0.0097
UniProt Q02447-3	0.995 ± 0.021	1 ± 0.078	1.01 ± 0.033	0.984 ± 0.067	0.983 ± 0.049	1.01 ± 0.084	1.08 ± 0.055	1.05 ± 0.016
SMC5 (UniProt Q8IY18)	1.026 ± 0.0089	1.06 ± 0.036	1.03 ± 0.025	1.02 ± 0.03	1.009 ± 0.0054	1.04 ± 0.019	1.05 ± 0.031	1.03 ± 0.021
UniProt Q8WUQ7|Q8WUQ7-2	0.975 ± 0.11	1.02 ± 0.12	0.967 ± 0.13	1.02 ± 0.14	1.09 ± 0.13	1.12 ± 0.095	1.12 ± 0.03	1.19 ± 0.11
UniProt Q5K651|C9JKF1	1.04 ± 0.017	1.07 ± 0.021	0.998 ± 0.025	1.01 ± 0.062	0.968 ± 0.083	0.959 ± 0.047	0.985 ± 0.045	0.949 ± 0.088
PPP2R5A (UniProt Q15172)	1.04 ± 0.063	0.993 ± 0.046	0.939 ± 0.011	0.9 ± 0.033	0.877 ± 0.048	0.864 ± 0.04	0.862 ± 0.097	0.848 ± 0.055
UniProt P62195	1.03 ± 0.069	1.08 ± 0.12	1.04 ± 0.14	1.07 ± 0.17	1.06 ± 0.15	1.08 ± 0.19	1.06 ± 0.16	0.977 ± 0.15
C15orf40 (UniProt Q8WUR7)	1.02 ± 0.1	1.02 ± 0.084	1.03 ± 0.034	1.05 ± 0.12	1.04 ± 0.13	1.01 ± 0.097	1.11 ± 0.061	1.17 ± 0.12
UniProt Q86W42|Q86W42-2	1.21 ± 0.14	1.35 ± 0.28	1.46 ± 0.27	1.87 ± 0.52	2.27 ± 0.61	2.29 ± 0.68	2.26 ± 0.54	2.31 ± 0.65
MTM1 (UniProt Q13496)	1.01 ± 0.078	1.08 ± 0.088	0.961 ± 0.043	0.99 ± 0.076	0.933 ± 0.093	0.962 ± 0.093	0.93 ± 0.057	0.891 ± 0.087
METTL3 (UniProt Q86U44)	0.967 ± 0.058	1.01 ± 0.061	0.969 ± 0.062	0.948 ± 0.076	0.911 ± 0.06	0.932 ± 0.058	0.92 ± 0.085	0.931 ± 0.063
UniProt P61962	1.02 ± 0.081	1.08 ± 0.089	0.988 ± 0.07	1.04 ± 0.1	1.02 ± 0.057	1.01 ± 0.092	0.946 ± 0.021	0.964 ± 0.03
